Reference: ChEMBL document CHEMBL1157539, “Thousands of chemical starting points for antimalarial lead identification” (Nature, 2010)

Test system: Plasmodium falciparum
Assay: GSK_TCMDC: Inhibition of Plasmodium falciparum Dd2 in whole red blood cells, using parasite LDH activity as an index of growth. Test compounds present at 2uM
Assay type: functional

Point of comparison: `CCN(CC)CCN(Cc1ccc(-c2ccc(C(F)(F)F)cc2)cc1)C(=O)Cn1c(CCc2cccc(F)c2F)nc(=O)c2ccccc21.O=C(O)C(O)C(O)C(=O)O`, Inhibition 60%. Against it:
- O=C(Nc1ccc(F)c(Cl)c1)NC1CCN(c2ccnc3cc(Cl)ccc23)C1.O=C(O)C(F)(F)F (stereo not drawn) — higher, 74%
- O=C(Nc1cccc(CN2CCCN(Cc3ccc(O)cc3)CC2)c1)c1cc2ccccc2o1.O=C(O)C(F)(F)F — higher, 62%
- CCN(CCCN1CCCCC1)c1cc(C)nc(Nc2ccc(Cl)cc2C)n1.O=C(O)C(F)(F)F — lower, 46%
- c1ccc2[nH]c(CN(Cc3nc4ccccc4[nH]3)Cc3nc4ccccc4[nH]3)nc2c1 — higher, 86%
- CCC(=O)N(c1ccccc1)C1CCN(CCCC(NC(=O)c2cc(C(F)(F)F)cc(C(F)(F)F)c2)c2ccc(Cl)c(Cl)c2)CC1 (stereo not drawn) — lower, 57%
- Cc1ccc(C(=O)Nc2ccc(Nc3ccnc4cc(-c5nccs5)ccc34)cc2O)cc1.Cl — higher, 100%
- CN1CCN(CCCN(Cc2ccc(-c3ccc(CNCc4ccc5c(c4)OCO5)cc3)cc2)C(=O)Nc2ccccc2)CC1.O=C(O)C(F)(F)F — higher, 77%
- CCOc1ccccc1NC(=O)C(Sc1nc(C)cc(C)c1C#N)c1ccccc1 (stereo not drawn) — higher, 98%
- COc1ccc2nccc([C@@H](O)CN3CCC(c4cc(-c5ccc(Cl)cc5)[nH]n4)CC3)c2n1 — lower, 56%
- CN1CCN(CCNc2c3ccccc3nc3ccc4ccccc4c23)CC1.Cl — higher, 99%
- CCC(C)Oc1ccc2nc(N)nc(N)c2c1Cl (stereo not drawn) — lower, 0%
- CCOc1cc(C=Cc2nc(O)c3ccccc3n2)cc(Cl)c1O — higher, 90%
